From PubChem BioAssay AID1347426 (Functional Genomics Laboratory (NCATS/FGL), 2020) come the findings set out here.

Screen size: about 31,000 sequences; about 1,400 (4.5%) were called active.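 Rule for the calls: active = median seed-adjusted z-score above 1 or below -1; inactive = the rest.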 The full list was thinned out, with actives kept by preference.

This assay is described as follows: Novel Modifiers of Survival Motor Neuron (SMN) Protein: Gene Identification via Genome-wide siRNA Screen.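 Note: luminescence tracks full-length SMN protein made from the SMN2 reporter.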 The following applies: HEK293T SMN2-luciferase reporter, siRNA knockdown, 72 h; actives lie on both sides. In a few lines: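 Each of three siRNAs per gene is reverse-transfected (1 pmol) into reporter HEK293T cells whose luciferase output tracks SMN protein level. After 72 h culture, ONE-Glo luminescence is control-normalized, log10-transformed and MAD-standardized; Common Seed Analysis deprioritizes seed-driven hits.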
On the technique in general: A reporter such as luciferase makes a cellular process visible.
As to GACCGACUGCAGAACAAUATT against PDE6B, the median seed-adjusted z-score was -0.336 (inactive).
The value for GGAUGACAGUCUCAUUGCATT against GON4L was 0.116 (inactive); that for GAAUGGUCCUAUAUCUCAATT against LARP5 was -0.144 (inactive).
Then GACUGGGUCUGGUAAAACATT against DHX15, with 1.36 (active); and AAAUGGAUGAGUUGCAAUUTT against PITX1, with 0 (inactive).
Then CGACUACUACUACCCUGAUTT against CCR8, with -0.206 (inactive).
As for CAUGCAGCCUUAAGCCUCATT against ILKAP, the median seed-adjusted z-score was 0 (inactive).
Then AUGUCACGCUGGUGCCCUATT against IFI30, with 0.401 (inactive); and GAGUCUGCGUUAUCGACAATT against TPR, with -1.03 (active).
The value for GGCAUGAAGUGAAGGAUGATT against ZNF134 was -0.0978 (inactive); that for GCGCUUUGGAGAUCCGAGATT against KLC3 was -0.156 (inactive); that for CAAGGUGUUUUACCUGAAATT against YWHAH was -0.125 (inactive).
Then GACUGACACGGAAUAGUGUTT against ZNF286A, with 0.0368 (inactive); and ACUUUGCUCCUACUAUUCATT against NEGR1, with 0.194 (inactive); and CAACCCUACCAAUGCUACUTT against PTP4A2, with -1.45 (active).
For the sequence UGCCUUAUCUGGAAGCAAATT against ERMAP, the median seed-adjusted z-score is -0.276 (inactive).
Consider GCAACACCAUCGUCUGUGATT against P2RY13, for which the median seed-adjusted z-score was -0.0427 (inactive).
Then GGCUUUGAAUUCAAUCUAUTT against GPR149, with -0.186 (inactive); and ACAACUUCCUGGUCGCUGATT against GPR62, with 0.0306 (inactive); and UGAGAUUUCGGAAUCAGAATT against TSPAN31, with -1.13 (active).
The value for CCUAUGAUCCAACACCAUATT against GMPPA was 0.619 (inactive).
Turning to CUAUAGGUUUUAUAGCAUUTT against LIPA, the median seed-adjusted z-score was 0.535 (inactive).
The value for GCAUGUUAAUGGGUUUAAUTT against GNAS was -0.531 (inactive); that for UCACUGAAAUGAAACUGGUTT against ACBD4 was -0.363 (inactive); that for GACCCAUGGUAAAAUGCAATT against TWIST1 was -0.159 (inactive).
As to UCAUCUUAAAGGACCGAUATT against SEC11B, the median seed-adjusted z-score was 1.04 (active).
Then AGCAGAAGAAGUUCAAAUATT against P2RX1, with 0.908 (inactive).
The value for GGGUGUAAAAUGCACGUUUTT against CLDN16 was -0.868 (inactive).
For the sequence AAGAGUCAGUUUUCAGAUATT against CHID1, the median seed-adjusted z-score is 0.199 (inactive).
Then GGCCGUGGAUCAUCACUAUTT against FLJ16165, with -0.404 (inactive).
As for GGACGACUUCUUUAAGUCATT against PGD, the median seed-adjusted z-score is -1.55 (active).
As for GCAUAAAUGAAAUCUCGGATT against ZMYND8, the median seed-adjusted z-score was -0.065 (inactive).
The value for CUGAUGAUCUACUCAUAUATT against TEKT1 was 0.222 (inactive).
The value for CAACCACUGUGAGACGAAATT against MFGE8 was 0.0367 (inactive).
As to CGAGUUACUUUUCAGCUAATT against MYH4, the median seed-adjusted z-score is -1.8 (active).
Then GCACGACGACAAUAUCAUUTT against PEX3, with 0.142 (inactive); and CUGUUUAACUGUGAGAUCATT against ANP32E, with -0.0648 (inactive); and CAUCGCCUAUAUGAAAUAUTT against PLA2G10, with 1.07 (active).
Then CCAUUGAUCUGCACUACUATT against NUP85, with 0.948 (inactive); and GGGCUUAGGUGUGAUCAUUTT against USH2A, with 0.0673 (inactive).
Take GAUGAUGACUUACAUAGAATT against TRRAP: the median seed-adjusted z-score was -1.25 (active).
Then CCAUGUCUUUCUAUCGCAATT against PLD2, with -0.743 (inactive); and GAUGCAUGUUUGUAAAAAUTT against KCNJ6, with -1.6 (active).
The value for AGUUUGUGAUAUCAUGAGATT against FRMPD2 was -0.329 (inactive).
The value for GACACCUUCUUAGACGAUATT against AMPD1 was 0.378 (inactive).
As to GUAACUUCCUAUUCACCAATT against EPAS1, the median seed-adjusted z-score was -0.166 (inactive).
Take CCUACGUUUUUAUUAUCUUTT against SLC2A14: the median seed-adjusted z-score is -1.09 (active).
As to CCUUGUGCGUUACAGAAGATT against SCARA3, the median seed-adjusted z-score is -0.05 (inactive).
Then GCAUUGACUGGUCCUAUGATT against CPA2, with 0.0374 (inactive); and CCUUAUCCGCUACCUCCAATT against TAF5L, with 0.409 (inactive).
The value for CACCGUUCAUCUGCACAGATT against KATNA1 was -0.471 (inactive); that for GGUCAUGAUUGCUAUCCUUTT against TAAR9 was -1.07 (active).
The value for AGAGCAUUGGGUACACCAATT against COL6A2 was 0.0119 (inactive); that for GCCUUAAGGAUGAAGAUAATT against FOXR2 was 0.593 (inactive).
As to GGAUGGGAACAACCCUGCATT against HMGN4, the median seed-adjusted z-score is -0.0471 (inactive).
Then UUCCCAUAUUUAUUCGGACTT against AMH, with -0.255 (inactive).
Then GGGCAACUCUUCAUCUACATT against SLC5A10, with 0.669 (inactive); and CCCUGAUCCUAUAGCUAUUTT against ART4, with -0.0808 (inactive).
Then CCAAUGCAGUGAUUACCGUTT against HSPA1L, with -1.27 (active).
For GACAGAUGACUGAUCCUAATT against PSMD13, the median seed-adjusted z-score is 0.58 (inactive).
Then CCAGAUGGAUGUACACUGUTT against PDE6C, with 0.205 (inactive).
Then GGAUCUUCCUUAUUACUCUTT against UBE4A, with -0.285 (inactive).
In the case of CGAAUCUCAUGUUCAGGAATT against LPA, the median seed-adjusted z-score was -0.321 (inactive).
The value for GCACCUUUAGGCGAAGGAATT against SENP6 was -1.03 (active).
Regarding GGAUAGCUAAAGAAAUUCATT against IMPA1, the median seed-adjusted z-score is -0.295 (inactive).
Take CCUUGCUUGUGAGAGCAGATT against NPAS1: the median seed-adjusted z-score is -0.386 (inactive).
The value for GCCUCUACAGCAGAAGAAATT against LAMB2 was 1.12 (active); that for GAACUUCAUAGUACAGCGATT against CTNNAL1 was 0.229 (inactive).
The value for AGAUCUUCGCAAAUACUGUTT against KRT18 was 0.558 (inactive).
